Where “and” joins values, the source holds several entries; their conditions need not be identical. Equal entries are not always repeated. Records with an inconclusive call do not appear. Calls of active or inactive are those of the source. Calls come from the whole dose curve; as a rule, active = well fitted curve in the direction sought with a large enough effect; inconclusive = small, poorly fitted or top-dose-only effect, or another doubt; inactive = no such curve, though single readings can be large; an effect the other way counts as inactive or inconclusive.
Tests used:
[1] = Viability qHTS for spleen associated tyrosine kinase inhibitor (SYKi) drug resistant MV4-11 cells (AID 1963824); note: nearly all actives have a fitted effect of over 35% in size
Procedure, shortened: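 CellTiter-Glo luminescence, read 10 min after reagent addition, reports viability after a 72 hr compound exposure. Cells are an MV4-11 line made resistant to SYK inhibition, seeded at 500 per well onto compound-containing plates.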

[2] = Quantitative highthroughput screen to assess conditional lethalithy of NOMO1 cells grown in RPMI1640 with untreated serum (RPMI+s) (AID 1963876); note: nearly all actives have a fitted effect of over 35% in size;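 for Viability: 100% = DMSO wells and 0% = empty wells without cells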
Procedure, shortened: (§1)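 Each medium arm—HPLM with 10% dialyzed FBS, or RPMI1640 with 5 mM glucose and 10% untreated or dialyzed FBS—was screened against an 11-point, 3-fold compound titration for 48 h at 37 °C, with CellTiter-Glo luminescence as endpoint.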

[3] = Quantitative highthroughput screen to assess conditional lethalithy of NOMO1 cells grown in RPMI1640 with dialyzed fetal bovine serum (RPMI+ds) (AID 1963877); note: nearly all actives have a fitted effect of over 30% in size;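 for Viability: series mostly up to about 46 µM; 100% = DMSO control wells and 0% = empty wells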
Procedure, shortened: as §1

[4] = Quantitative highthroughput screen to assess conditional lethalithy of NOMO1 cells grown in Human Plasma-Like Medium with dialyzed fetal bovine serum (HPLM+ds) (AID 1963878); note: nearly all actives have a fitted effect of over 35% in size;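 for Viability: 100% = DMSO wells and 0% = empty wells on each plate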
Procedure, shortened: as §1

[5] = Quantitative highthroughput screen to assess conditional lethalithy of P12 Ichikawa cells grown in Human Plasma-Like Medium with dialyzed fetal bovine serum (HPLM+ds) (AID 1963879); settings: Potency: viability; note: nearly all actives have a fitted effect of over 35% in size; for Viability: series mostly up to about 46 µM
Procedure, shortened: as §1

[6] = Quantitative highthroughput screen to assess conditional lethalithy of P12 Ichikawa cells grown in RPMI1640 with dialyzed fetal bovine serum (RPMI+ds) (AID 1963880); settings: Potency: P12-Ichikawa viability; note: nearly all actives have a fitted effect of over 35% in size;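 for Viability: 100% = DMSO wells and 0% = empty wells on each plate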
Procedure, shortened: as §1

[7] = Quantitative highthroughput screen to assess conditional lethalithy of P12 Ichikawa cells grown in RPMI1640 with untreated serum (RPMI+s) (AID 1963881); settings: Potency: viability; note: nearly all actives have a fitted effect of over 35% in size;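 for Viability: series mostly up to about 46 µM; 100% = DMSO wells and 0% = empty wells without cells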
Procedure, shortened: as §1

[8] = Quantitative highthroughput screen to assess conditional lethalithy of SEM cells grown in Human Plasma-Like Medium with dialyzed fetal bovine serum (HPLM+ds) (AID 1963882); note: nearly all actives have a fitted effect of over 35% in size; for Viability: series mostly up to about 46 µM
Procedure, shortened: as §1

[9] = Quantitative highthroughput screen to assess conditional lethalithy of SEM cells grown in RPMI1640 with unreated serum (RPMI+s) (AID 1963883); note: nearly all actives have a fitted effect of over 35% in size;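 for Viability: 100% = DMSO wells and 0% = empty wells without cells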
Procedure, shortened: as §1

[10] = Quantitative highthroughput screen to assess conditional lethalithy of SEM cells grown in RPMI1640 with dialyzed fetal bovine serum (RPMI+ds) (AID 1963884); note: nearly all actives have a fitted effect of over 35% in size;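 for Viability: series mostly up to about 46 µM; 100% = DMSO control wells and 0% = empty wells without cells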
Procedure, shortened: as §1

[11] = Cellular viability qHTS for adrenocortical cancer (ACC) cell line SW-13 (AID 1963989); settings: SW-13 ACC cells viability, CellTiter-Glo, 48 h; activity (max response): hits give low values; note: nearly all actives have a fitted effect of over 65% in size;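 for activity (max response): cells grown in serum-free medium with ITS supplement; % is set by controls: 0 for no effect and ±100 for the full control effect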
Procedure, shortened: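 SW-13 cells in ITS-supplemented serum-free DMEM were plated overnight, then exposed for 48 h at 37C to compound titrations (up to 46 uM final). Viability was read by CellTiter-Glo luminescence; four-parameter logistic fits gave IC50 and efficacy.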

[12] = Cellular viability qHTS for adrenocortical cancer (ACC) cell line NCI-H295R (AID 1963990); note: nearly all actives have a fitted effect of over 60% in size
Procedure, shortened: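 Luminescent ATP read-out (CellTiter-Glo, 20 min RT) after 48 h drug exposure of NCI-H295R cells; a titration up to 46 uM final. Data normalized to doxorubicin (100% inhibition) and DMSO (0%); 4-parameter fit gives IC50, max response.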
Potency is the fitted concentration of half-maximal effect.

CO[C@H]1C=CO[C@@]2(C)Oc3c(C)c(O)c4c(O)c(c5c(c4c3C2=O)NC2(CCN(CC(C)C)CC2)N=5)=NC(=O)C(C)=CC=C[C@H](C)[C@H](O)[C@@H](C)[C@@H](O)[C@@H](C)[C@H](OC(C)=O)[C@H]1C
inactive: Potency [2] | Potency [3] | Potency [4] | Potency [5] | Potency [6] | Potency [7] | Potency [8] | Potency [9] | Potency [10]
active: Potency [1] 18.4 µM

O=C(O)COCCN1CCN(C(c2ccccc2)c2ccc(Cl)cc2)CC1 (configuration not stated)
inactive: Potency [1] | Potency [2] | Potency [3] | Potency [4] | Potency [5] | Potency [6] | Potency [7] | Potency [8] | Potency [9] | Potency [10] | activity (max response) [11] 9.41% | Potency [12]

COc1ccc(C[C@@H](C)[C@@H](C)Cc2ccc(OC)c(OC)c2)cc1OC
inactive: Potency [12]
active: Potency [1] 11.8 µM | Potency [2] 2.35 µM | Potency [3] 2.64 µM | Potency [4] 0.833 µM | Potency [5] 2.35 µM | Potency [6] 2.35 µM | Potency [7] 2.35 µM | Potency [8] 2.64 µM | Potency [9] 2.64 µM | Potency [10] 2.64 µM

O=C(Nc1cccc(Br)c1)c1cccc(S(=O)(=O)N2CCCCCC2)c1
inactive: Potency [2] | Potency [3] | Potency [4] | Potency [5]
active: Potency [1] 5.25 µM

O=C(Nc1cc2cc[nH]c2cn1)c1ccccc1
active: Potency [1] 9.2 µM | Potency [2] 5.9 µM | Potency [3] 13.2 µM | Potency [4] 3.32 µM | Potency [5] 2.96 µM | Potency [6] 5.9 µM | Potency [7] 14.8 µM | Potency [8] 3.72 µM | Potency [9] 2.96 µM | Potency [10] 3.32 µM

CCOc1nc2c(N)ncnc2n1CC
inactive: Potency [1]

CN(NC(=O)CC(=O)NN(C)C(=S)c1ccccc1)C(=S)c1ccccc1
active: Potency [1] 46.1 nM and 4.2 nM | Potency [2] 0.066 µM | Potency [3] 0.0588 µM | Potency [4] 0.066 µM | Potency [6] 0.0741 µM | Potency [7] 0.0741 µM | Potency [8] 0.0371 µM | Potency [9] 0.0417 µM | Potency [10] 0.0417 µM

CNCCN(C)Cc1cn[nH]c1-c1ccc(OC2CC(OCCC3CCOCC3)C2)cc1 (configuration not stated)
inactive: Potency [2] | Potency [3] | Potency [4] | Potency [6] | Potency [7] | Potency [12]
active: Potency [1] 14.8 µM

Nc1nc(OCc2ccccc2)c2[nH]cnc2n1
active: Potency [1] 20.9 µM
inactive: Potency [2] | Potency [3] | Potency [4] | Potency [6] | Potency [8] | Potency [9] | Potency [10] | activity (max response) [11] -9.18% | Potency [12]

COc1ccc2c(c1OC)C(=O)OC2[C@H]1c2c(cc3c(c2OC)OCO3)CCN1C (some centres not stated)
active: Potency [1] 23.5 µM | Potency [2] 0.296 µM | Potency [3] 0.332 µM | Potency [4] 0.148 µM | Potency [5] 0.469 µM | Potency [7] 0.418 µM | Potency [8] 0.235 µM | Potency [9] 0.118 µM | Potency [11] 22.4 µM | Potency [12] 25.1 µM

CN(C)CCN1C(=O)c2cccc3cc(N)cc(c23)C1=O
active: Potency [1] 3.72 µM | Potency [2] 14.8 µM | Potency [3] 18.7 µM | Potency [4] 14.8 µM | Potency [6] 18.7 µM | Potency [7] 16.6 µM | Potency [8] 5.9 µM | Potency [9] 5.26 µM | Potency [10] 9.35 µM | Potency [11] 22.4 µM | Potency [12] 22.4 µM

CCS(=O)(=O)c1cccc(-c2cc(C(=O)NC3CCN(C)CC3)c(C)c3[nH]c4ncc(C)cc4c23)c1
active: Potency [1] 36 nM and 66.1 nM | Potency [2] 14.8 µM | Potency [3] 11.8 µM | Potency [4] 6.62 µM | Potency [5] 0.264 µM | Potency [7] 0.235 µM | Potency [9] 0.296 µM | Potency [11] 1 µM | Potency [12] 17.8 µM

COc1cc(C(C)C)c(Oc2cnc(NC(CO)CO)nc2N)cc1I
inactive: Potency [2] | Potency [3] | Potency [4] | Potency [5] | Potency [6] | Potency [8] | Potency [12]
active: Potency [1] 14.8 µM

Cc1ccc(C(=O)Nc2ccc(Oc3cc4cnn(C)c4cc3-c3cn[nH]c3)c(F)c2)c(=O)n1-c1ccc(F)cc1
active: Potency [1] 0.0047 µM | Potency [2] 8.31 µM | Potency [3] 9.33 µM | Potency [4] 7.41 µM | Potency [5] 6.6 µM | Potency [7] 6.6 µM | Potency [8] 0.295 µM | Potency [9] 0.467 µM | Potency [10] 0.234 µM
inactive: activity (max response) [11] -20.9%

O=C(Nc1cccc(Nc2ncc(Br)c(NCCc3cnc[nH]3)n2)c1)N1CCCC1
active: Potency [1] 0.132 µM | Potency [2] 5.9 µM | Potency [3] 11.8 µM | Potency [4] 2.96 µM | Potency [5] 0.662 µM | Potency [9] 0.166 µM

O=C(Nc1cc(Cl)cc2c1[nH]c1cnccc12)c1cccnc1
active: Potency [1] 3.55 µM
inactive: Potency [2] | Potency [3] | Potency [4] | Potency [6] | Potency [7] | Potency [8] | activity (max response) [11] 7.23% | Potency [12]

CNc1nc(Nc2ccc(C(=O)N3CCOCC3)cc2OC)ncc1Cl
active: Potency [1] 5.8 µM
inactive: Potency [2] | Potency [3] | Potency [4] | Potency [5] | Potency [6] | Potency [7] | activity (max response) [11] -6.87% | Potency [12]
